The list is not random: actives were taken first. Their share in the collection is about 2.4%.
D2 PAM-1: Beta-Arrestin HTS for Positive Allosteric Modulators of the Human D2 Dopamine Receptor: Potentiators; DiscoveRx D2 beta-arrestin cells, luminescence, 90 min; 100% = 57 uM dopamine signal; potentiation, % (no concentration beside the values); 0.23% of 360,000 active; AID 624464, 2012; in the data active = potentiation above about 50%; inconclusive = mostly about 30% to 49%
Target sequence (P14416 whole entry, looked up): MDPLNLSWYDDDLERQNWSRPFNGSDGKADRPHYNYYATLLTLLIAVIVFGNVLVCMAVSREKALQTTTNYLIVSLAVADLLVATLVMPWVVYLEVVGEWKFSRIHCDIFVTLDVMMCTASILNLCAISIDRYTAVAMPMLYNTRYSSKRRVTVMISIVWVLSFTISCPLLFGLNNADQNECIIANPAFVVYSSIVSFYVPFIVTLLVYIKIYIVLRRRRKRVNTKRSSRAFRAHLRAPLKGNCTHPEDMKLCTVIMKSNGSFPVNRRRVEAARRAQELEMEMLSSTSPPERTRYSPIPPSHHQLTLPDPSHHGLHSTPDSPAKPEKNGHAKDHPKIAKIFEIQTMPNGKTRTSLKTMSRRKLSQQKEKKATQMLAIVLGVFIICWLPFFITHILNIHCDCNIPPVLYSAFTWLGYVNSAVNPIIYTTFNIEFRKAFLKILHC
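PathHunter D2 cells, attached overnight at 37 deg C, received compound in DMSO plus dopamine at EC20 (50 nM final) for 90 min at 37 deg C. Beta-arrestin recruitment was read as luminescence after 1 h with detection reagent at ambient temperature.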
D2 ag-1: Beta-Arrestin HTS for Positive Allosteric Modulators of the Human D2 Dopamine Receptor: Agonists; D(2) dopamine receptor (Homo sapiens), P14416; DiscoveRx PathHunter D2 beta-arrestin, luminescence, 90 min; 100% = 57 uM dopamine signal; activation, % (no concentration beside the values); 0.084% of 360,000 active; AID 624465, 2012; in the data active = activation above about 40%; inconclusive = between about 15% and that limit
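DiscoveRx PathHunter D2 beta-arrestin cells (2,100/well) attached overnight, then compound-stimulated 90 min at 37 C in HBSS/10 mM HEPES/0.1% Tween-20 buffer; beta-galactosidase complementation read by luminescence after 1 h at ambient temperature. Dopamine 57 uM final (EC100) as control.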
D2 ag-2: HTS Assay for Allosteric Agonists of the Human D2 Dopamine Receptor: Primary Screen for Agonists | HEK293 T-REx D2 cells, calcium flux agonist mode | activation, % at 2 µM | 0.53% of 340,000 active;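 active = activation over 3 SD above normal in the single-dose calcium agonist read, cut at about 30% in these data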; also: 0% is about no effect
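Tetracycline-induced HEK293 T-REx cells with force-coupled D2 receptor, plated overnight at 30 C, loaded with no-wash calcium dye. After a 10 s baseline, compound was pin-added and calcium flux read kinetically for 180 s; calcium rises flagged agonists.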
D2 antag: HTS Assay for Allosteric Antagonists of the Human D2 Dopamine Receptor: Primary Screen for Antagonists | inhibition, % at 10 µM | HEK293 TREx D2 cells, calcium flux, dopamine EC80 | 2% of 340,000 active | D(2) dopamine receptor (Homo sapiens), P14416; in the data active = inhibition above about 30%; inactive = below that, where a call was filed; also: 0% is about no effect
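In this primary screen, negative modulation is detected by tracking calcium flux after an EC80 dopamine challenge in inducible HEK293 T-REx D2 cells preexposed to test compound for 180 s.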
D2 PAM-2: HTS Assay for Positive Allosteric Modulators of the Human D2 Dopamine Receptor: Primary Screen for Potentiators; 0.34% of 340,000 active; D(2) dopamine receptor (Homo sapiens), P14416; potentiation, % at 10 µM; HEK293 T-REx D2, calcium flux, EC20 dopamine potentiation;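 active = potentiation over 3 SD above the plate norm, cut at about 30% in these data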; also: 0% is about no effect
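Tetracycline-induced Hek293 Trex D2 cells, force-coupled to calcium, loaded with no-wash calcium dye. Compound added with 180 s kinetic read for agonism, then EC20 dopamine and a further 180 s read for potentiation.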
The depositor's hits bear a star; ? = inconclusive; · = not tested or not shown.

SMILES	D2 PAM-1	D2 ag-1	D2 ag-2	D2 antag	D2 PAM-2
CCOCCc1nn2c(=O)cc(COC(=O)c3cccc(C)c3)nc2s1	·	·	0	·	7
COc1cc2c(Cc3ccccc3)cncc2cc1O	-3	1	·	·	·
Fc1ccc2nc(-c3ccccc3)ccc2c1	-7	-3	·	·	·
O=C(NCc1ccc(Cl)cc1)c1cc2ccccc2o1	·	·	1	·	·
O=C(NC1CCN(S(=O)(=O)c2ccccc2C(F)(F)F)CC1)c1ccco1	2	-1	0	30*	-8
COc1ccc2c(c1)c1nc3ccccc3nc1n2CCn1c(=O)oc2ccccc21	-8	-3	0	34*	-1
COc1ccc(OC)c(NC(=O)CNC(c2ccccc2)c2ccccc2)c1	-3	-5	0	31*	4
Cc1onc(-c2c(F)cccc2Cl)c1C(=O)OCC(=O)Nc1cccc(S(=O)(=O)N(C)C)c1	-27	4	·	·	·
CCCOc1ccc(C(=O)NNC(=S)NC(C)=O)cc1	-24	-6	·	·	5
O=C(c1c(F)c(F)c(F)c(F)c1F)N1CCN(Cc2ccc3c(c2)OCO3)CC1	-16	-6	·	·	·
CCOc1cc(Cl)c(NC(=O)CC)cc1OCC	12	-1	0	71*	-21
O=C(C[n+]1ccccc1)N/N=C/c1ccccc1F	-7	-9	1	-6	-3
COC(=O)C(N)Cc1ccc(Cl)cc1 (configuration not stated)	-2	-6	-1	-8	13
COc1ccc(OC)c(NC(=O)CCc2nc(-c3ccc(C)cc3)no2)c1	·	·	0	·	-1
N/C(=N\OC(=O)c1ccc(Cl)cc1Cl)c1cccnc1	9	50*	1	10	6
O=C(COc1ccc(S(=O)(=O)N2CCOCC2)cc1)NC1CCCCC1	-9	-5	0	7	22
O=C(C1=C(Nc2ccccc2)c2ccccc2S(=O)(=O)N1)c1ccccc1	-19	-4	0	40*	3
O=C(C1COc2ccccc2O1)N1CCCCC1 (configuration not stated)	-2	-1	-1	51*	0
CCCN(CCC)CCCNC(=O)C(NS(=O)(=O)c1ccc2c(c1)CCC(=O)N2)c1ccccc1 (configuration not stated)	-9	1	2	45*	0
O=C(NCCS(=O)(=O)N1CCN(c2ccccc2)CC1)C1CC(=O)N(c2ccc(F)cc2)C1 (configuration not stated)	-6	-1	0	32*	-6
CC1CCCN(Cc2c(O)ccc3c4c(c(=O)oc23)CCCC4)C1 (configuration not stated)	-31	-5	0	36*	-20
COc1cc(C2Nc3cccc4cccc(c34)N2)ccc1OC(C)=O	?	7	-1	-4	6
N#CCSc1nc2ccccc2c2nc3ccccc3n12	-6	0	3	33*	5
Cc1cc(C)c(C)c(OCc2nc(-c3cccnc3)no2)c1	-31	-2	0	-7	33*
O=S(=O)(c1ccc(Cl)cc1)N1CCN(c2ncccn2)CC1	-3	-10	1	-25	4
SMILES	D2 PAM-1	D2 ag-1	D2 ag-2	D2 antag	D2 PAM-2
CC1CCN(c2oc(/C=C/c3ccc(F)cc3)nc2C#N)CC1	·	·	·	·	-6
Cc1cc(C)c(OCC(=O)N(Cc2ccccc2)C2CCS(=O)(=O)C2)c(C)c1 (configuration not stated)	-5	3	0	6	44*
Cc1ccc(C(=O)CCC(=O)OCC(=O)N2c3ccccc3NC(=O)C2(C)C)cc1	-18	-1	·	·	·
O=C(COC(=O)/C=C/c1ccco1)NCc1ccccc1Cl	0	-2	0	33*	9
O=C1CC(c2ccco2)CC(O)=C1C=NCCN1CCN(C2CC(=O)N(c3ccccc3)C2=O)CC1 (configuration not stated)	-1	1	0	-8	47*
COCCNc1nc(-c2cc3ccccc3o2)cs1	-10	-2	-1	38*	-14
CCCOc1ccc(-c2c(C(=O)N/N=C/c3cccs3)nnn2-c2nonc2N)cc1	4	1	0	19	49*
CN(C)CCNC(=O)c1cccc(NS(=O)(=O)c2ccc(Cl)c(Cl)c2)c1	-30	-4	3	35*	-8
COc1cccc(-c2nc3ccccc3s2)c1O	-2	-3	-1	-4	1
COCCNc1nc(Nc2ccc(C)cc2C)c2sccc2n1	-1	4	·	·	·
Cc1ccc(Cc2c(-c3ccc(F)cc3)nc3cc(C)ccn23)cc1	-1	-6	·	·	·
O=C(CC1COc2ccccc2O1)NCCc1ccccc1 (configuration not stated)	-2	-1	1	-2	-1
CCn1c(=S)[nH]c2c(=O)n(C)c(=O)n(C)c21	0	2	·	·	·
O=C(c1cccs1)N1CCN(C(=O)C2CCCO2)CC1 (configuration not stated)	-1	-1	7	37*	-7
CCCC(CCC)C(=O)NC1CCN(Cc2ccccc2)CC1	-12	0	0	18	-18
CCOc1ccccc1N1C(=O)CC(Sc2n[nH]c(-c3ccccc3)n2)C1=O (configuration not stated)	-8	7	2	-9	-4
Cc1cc(C)cc(NC(=O)Cn2cc(C(=O)c3cccs3)c3ccccc32)c1	·	·	1	·	-7
COc1ccc(NC(=O)C2CCC(=O)N2S(=O)(=O)c2ccc(C)cc2)cc1Cl (configuration not stated)	-14	-1	1	34*	-45
COc1ccc2ccc3c(c2c1)N=CC1(O3)N(C)c2ccccc2C1(C)C (configuration not stated)	71*	13	1	2	9
COc1cccc(-c2cc3nc(C)c(C)c(N4CCN(C(=O)c5ccoc5)CC4)n3n2)c1	1	-1	·	·	·
Cc1ccccc1OCCN1CCC(Cc2ccccc2)CC1	-20	-3	0	46*	-27
Cc1cccc2sc(NC(=O)C3CCCN(S(=O)(=O)c4cccc5nonc45)C3)nc12 (configuration not stated)	-11	3	-2	-9	39*
CCOC(=O)C1CCCN(S(=O)(=O)c2ccc3[nH]c(=O)ccc3c2)C1 (configuration not stated)	·	·	1	·	-8

Screens deposited in PubChem BioAssay by National Center for Advancing Translational Sciences (NCATS).
